Drawing on PubChem BioAssay, this text covers composite z-score and z-score for five molecules.

The test system of assay [1] is PRMT1 (protein arginine N-methyltransferase 1). The assay is described as follows: PRMT1 binders on small-molecule microarrays, primary screen, biochemical, small-molecule microarray, 635 nm fluorescence (AID 1088).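 Further: binding of Prmt1 protein to compounds spotted on small-molecule microarray slides.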 Particulars: small-molecule microarray binding, higher = more signal.
The nature of assay [2]: yeast growth modulation, basal conditions, primary screen, YJM789 clinical isolate, OD600, 24 h (AID 1089).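 Further: growth of clinical yeast isolate S. cerevisiae YJM 789 seeded 1000 cells per well; test concentration not given here.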 The settings on record: S. cerevisiae YJM789 growth, higher = more signal, called active from +8 up or from −8 down.
Assay [3] in a line: fission yeast growth modulation, primary screen, strain 972, OD600, 24 h, no modulator (AID 1090).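 Further: basal condition with compound alone and no growth modifier present; test concentration not given here.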 The settings on record: S. pombe 972 growth, higher = more signal, called active from +8 up or from −8 down.
Assay [4] can be described thus: S. cerevisiae growth modulation with rapamycin, primary screen, strain BY4716, OD600, 96 h (AID 1091). Further: test concentration not given here. Particulars: higher = more signal, called active from +8 up or from −8 down.
Assay [5] deals with Torsin-1A-interacting protein 2 (Homo sapiens) (UniProt Q8NFQ8). The assay is described as follows: LULL1 binders on small-molecule microarray, primary screen, cell lysate, human LULL1 lysate, 635/667 nm fluorescence (AID 1092).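 Further: probe is lysate of COS7 cells overexpressing human LULL1; score merges per-feature 667 nm fluorescence with signal-to-noise.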 Particulars: hLULL1 lysate binding, 635 nm fluorescence, higher = more signal.
Sequence of Torsin-1A-interacting protein 2 (Homo sapiens) (Q8NFQ8 whole entry, looked up): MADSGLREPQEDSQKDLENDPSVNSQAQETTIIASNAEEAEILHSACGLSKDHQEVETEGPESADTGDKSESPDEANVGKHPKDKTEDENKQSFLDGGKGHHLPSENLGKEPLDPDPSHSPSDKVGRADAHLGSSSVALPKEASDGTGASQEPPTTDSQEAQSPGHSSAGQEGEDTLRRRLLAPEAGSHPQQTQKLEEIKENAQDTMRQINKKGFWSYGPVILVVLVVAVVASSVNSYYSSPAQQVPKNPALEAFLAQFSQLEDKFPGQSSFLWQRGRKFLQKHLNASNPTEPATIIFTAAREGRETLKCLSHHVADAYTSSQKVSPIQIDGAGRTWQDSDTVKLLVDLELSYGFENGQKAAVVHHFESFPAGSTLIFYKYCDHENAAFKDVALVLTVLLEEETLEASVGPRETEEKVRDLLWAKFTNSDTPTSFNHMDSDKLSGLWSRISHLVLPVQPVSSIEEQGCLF
Assay [6] can be described thus: E. coli growth modulation, two-sided OD650, primary screen, E. coli filamentation project, strain DRC41, 24 h (AID 1093).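 Further: MC1000 strain lacking acrAB efflux and sulA so SOS filamentation is blocked; test concentration not given here.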 Particulars: OD650, 24 h, higher = more signal, called active from +8 up or from −8 down.
Assay [7] in a line: small-molecule microarray binders of probe aLefty2, primary screen, biochemical, biotinylated probe, 635/667 nm fluorescence (AID 1094).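 Further: score merges spot fluorescence near 667 nm with spot signal-to-noise ratio.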 The settings on record: higher = more signal.
The test system of assay [8] is Noggin (protein binding on small-molecule microarray). As to the kind of experiment: Noggin binders on small-molecule microarray, primary screen, biochemical, 635/667 nm fluorescence (AID 1095).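 Further: score merges 667 nm feature fluorescence with signal to noise over triplicate slides.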 Particulars: 635 nm fluorescence, higher = more signal.
For assay [9], the target named is Neurogenic locus notch homolog protein 3 (Homo sapiens) (UniProt Q9UM47). As to the kind of experiment: NOTCH3 binders on small-molecule microarray, primary screen, biochemical, 635/667 nm fluorescence (AID 1096). Particulars: NOTCH3 binding, 635 nm fluorescence, higher = more signal.
Sequence of Neurogenic locus notch homolog protein 3 (Homo sapiens) (Q9UM47 whole entry, looked up): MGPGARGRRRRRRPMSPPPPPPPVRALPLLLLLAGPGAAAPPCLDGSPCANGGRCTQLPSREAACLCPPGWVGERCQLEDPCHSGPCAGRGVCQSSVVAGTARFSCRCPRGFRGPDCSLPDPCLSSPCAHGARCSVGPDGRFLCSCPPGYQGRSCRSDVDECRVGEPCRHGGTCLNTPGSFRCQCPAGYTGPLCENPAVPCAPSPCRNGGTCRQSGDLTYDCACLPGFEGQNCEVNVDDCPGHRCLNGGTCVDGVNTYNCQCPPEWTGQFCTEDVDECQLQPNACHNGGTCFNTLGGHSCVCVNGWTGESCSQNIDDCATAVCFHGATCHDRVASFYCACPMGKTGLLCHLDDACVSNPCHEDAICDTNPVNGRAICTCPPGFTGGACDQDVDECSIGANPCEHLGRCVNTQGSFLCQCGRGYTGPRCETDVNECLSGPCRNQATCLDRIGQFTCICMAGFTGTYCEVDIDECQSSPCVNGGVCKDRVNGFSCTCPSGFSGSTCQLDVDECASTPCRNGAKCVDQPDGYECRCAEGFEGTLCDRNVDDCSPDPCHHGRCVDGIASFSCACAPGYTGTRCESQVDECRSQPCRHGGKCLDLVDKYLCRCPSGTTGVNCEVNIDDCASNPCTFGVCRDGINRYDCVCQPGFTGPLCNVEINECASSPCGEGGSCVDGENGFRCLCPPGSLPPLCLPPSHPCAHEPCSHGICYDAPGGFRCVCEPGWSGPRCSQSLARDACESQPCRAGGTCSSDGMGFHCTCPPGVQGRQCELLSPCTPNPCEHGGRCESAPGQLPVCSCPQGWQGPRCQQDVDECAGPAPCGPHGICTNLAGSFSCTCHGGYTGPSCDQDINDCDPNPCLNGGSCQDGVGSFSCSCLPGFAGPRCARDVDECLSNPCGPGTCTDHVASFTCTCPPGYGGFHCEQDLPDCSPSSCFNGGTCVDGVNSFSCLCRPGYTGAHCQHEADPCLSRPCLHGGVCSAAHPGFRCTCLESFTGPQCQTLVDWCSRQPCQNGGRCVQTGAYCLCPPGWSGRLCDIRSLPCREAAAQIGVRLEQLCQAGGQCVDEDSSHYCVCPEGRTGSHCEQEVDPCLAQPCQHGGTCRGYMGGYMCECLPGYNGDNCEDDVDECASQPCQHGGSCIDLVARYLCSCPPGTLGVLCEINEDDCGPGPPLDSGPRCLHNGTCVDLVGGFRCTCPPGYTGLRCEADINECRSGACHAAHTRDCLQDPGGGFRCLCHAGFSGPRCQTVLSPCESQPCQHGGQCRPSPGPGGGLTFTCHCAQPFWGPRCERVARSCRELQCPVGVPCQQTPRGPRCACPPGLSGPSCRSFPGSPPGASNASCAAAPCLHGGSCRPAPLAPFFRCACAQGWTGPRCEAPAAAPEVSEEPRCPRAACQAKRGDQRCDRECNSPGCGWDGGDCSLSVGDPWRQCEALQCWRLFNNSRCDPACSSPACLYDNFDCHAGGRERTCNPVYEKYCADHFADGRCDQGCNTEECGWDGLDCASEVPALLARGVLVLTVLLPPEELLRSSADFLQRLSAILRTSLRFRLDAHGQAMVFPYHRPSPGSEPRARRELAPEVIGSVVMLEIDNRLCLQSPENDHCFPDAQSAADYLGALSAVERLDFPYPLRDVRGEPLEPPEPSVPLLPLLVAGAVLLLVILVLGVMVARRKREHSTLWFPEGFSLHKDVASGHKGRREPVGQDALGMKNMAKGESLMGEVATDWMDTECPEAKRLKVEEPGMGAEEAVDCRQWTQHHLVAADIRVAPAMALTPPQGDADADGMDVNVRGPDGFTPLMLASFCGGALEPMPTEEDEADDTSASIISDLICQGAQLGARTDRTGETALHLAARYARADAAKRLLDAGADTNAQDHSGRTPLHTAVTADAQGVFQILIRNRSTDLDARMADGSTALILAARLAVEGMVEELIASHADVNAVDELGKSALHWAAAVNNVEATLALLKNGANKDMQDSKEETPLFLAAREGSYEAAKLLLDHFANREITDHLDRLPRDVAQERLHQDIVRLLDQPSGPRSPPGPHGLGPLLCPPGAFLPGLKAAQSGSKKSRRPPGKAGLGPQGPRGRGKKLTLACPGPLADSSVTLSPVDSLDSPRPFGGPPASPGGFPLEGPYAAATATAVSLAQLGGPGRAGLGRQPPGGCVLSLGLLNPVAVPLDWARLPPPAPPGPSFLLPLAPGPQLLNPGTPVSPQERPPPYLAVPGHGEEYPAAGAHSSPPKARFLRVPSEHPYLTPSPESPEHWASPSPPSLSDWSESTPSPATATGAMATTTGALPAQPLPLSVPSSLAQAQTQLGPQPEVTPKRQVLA
The nature of assay [10]: small-molecule microarray binders of probe aEGFR, primary screen, biochemical, biotinylated probe, 635/667 nm fluorescence (AID 1097).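 Further: probe is a biotinylated anti-EGFR antibody binding compounds printed on slides; score combines fluorescence near 667 nm and signal to noise of each spot.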 Particulars: higher = more signal.
The test system of assay [11] is Plasmodium falciparum Sir2 (PF13_0152, Sir2A). The assay is described as follows: pfSir2 binders on small-molecule microarrays, primary screen, biochemical, small-molecule microarray, 635 nm fluorescence (AID 1098).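 Further: score merges spot fluorescence intensity with its signal-to-noise ratio.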 The settings on record: small-molecule microarray binding, fluorescence 635 nm; higher = more signal.
Assay [12] in a line: small-molecule microarray binders of probe aDKK1, primary screen, biochemical, biotinylated probe, 635/667 nm fluorescence (AID 1099).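 Further: score merges 667nm spot fluorescence with signal to noise across triplicate slides; reference of the scale not given here.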 Particulars: higher = more signal.
Assay [13] in a line: small-molecule microarray binders of probe aCHRDL2, primary screen, biochemical, biotinylated probe, 635/667 nm fluorescence (AID 1100). Particulars: higher = more signal.
Assay [14] can be described thus: splicing luciferase reporter signal modulators, primary screen, spliceosome inhibition project, cell-based, HEK293, splice +/- reporter (AID 1101).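 Further: HEK293 cells carrying a splicing-competent luciferase reporter gene; test concentration not given here.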 The settings on record: luminescence, 24 h, higher = more signal, called active from +8 up or from −8 down. In general terms: Reporter assays use an easily measured gene product as a stand-in for the process of interest.

Assay [15] deals with Fibroblast growth factor 10 (Homo sapiens) (UniProt O15520). As to the kind of experiment: FGF10 binders on small-molecule microarrays, primary screen, biochemical, small-molecule microarray, 635 nm fluorescence (AID 1102). Particulars: FGF10 binding, fluorescence 635 nm, higher = more signal.
Sequence of Fibroblast growth factor 10 (Homo sapiens) (O15520 whole entry, looked up): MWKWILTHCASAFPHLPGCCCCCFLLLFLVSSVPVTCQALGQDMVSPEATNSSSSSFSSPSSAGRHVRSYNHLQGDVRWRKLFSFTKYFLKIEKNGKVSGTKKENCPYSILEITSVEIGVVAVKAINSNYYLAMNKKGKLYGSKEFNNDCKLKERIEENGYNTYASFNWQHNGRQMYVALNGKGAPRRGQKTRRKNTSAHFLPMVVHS
In assay [16] the test system is glycogen synthase kinase-3 (GSK3A per assay name; protocol says GSK3B). The assay is described as follows: GSK3 binders on small-molecule microarrays, primary screen, biochemical, small-molecule microarray, 635 nm fluorescence, GSK3A (AID 1103). Further: the record names both GSK3A and GSK3B. The settings on record: small-molecule microarray binding, fluorescence 635 nm; higher = more signal.
In assay [17] the target is Epidermal growth factor receptor (Homo sapiens) (UniProt P00533). As to the kind of experiment: EGFR binders on small-molecule microarrays, primary screen, biochemical, small-molecule microarray, 635 nm fluorescence (AID 1104).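 Further: score merges 667 nm emission intensity with spot signal to noise over triplicate slides.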 Particulars: EGFR binding, higher = more signal.
Sequence of Epidermal growth factor receptor (Homo sapiens) (P00533 whole entry, looked up): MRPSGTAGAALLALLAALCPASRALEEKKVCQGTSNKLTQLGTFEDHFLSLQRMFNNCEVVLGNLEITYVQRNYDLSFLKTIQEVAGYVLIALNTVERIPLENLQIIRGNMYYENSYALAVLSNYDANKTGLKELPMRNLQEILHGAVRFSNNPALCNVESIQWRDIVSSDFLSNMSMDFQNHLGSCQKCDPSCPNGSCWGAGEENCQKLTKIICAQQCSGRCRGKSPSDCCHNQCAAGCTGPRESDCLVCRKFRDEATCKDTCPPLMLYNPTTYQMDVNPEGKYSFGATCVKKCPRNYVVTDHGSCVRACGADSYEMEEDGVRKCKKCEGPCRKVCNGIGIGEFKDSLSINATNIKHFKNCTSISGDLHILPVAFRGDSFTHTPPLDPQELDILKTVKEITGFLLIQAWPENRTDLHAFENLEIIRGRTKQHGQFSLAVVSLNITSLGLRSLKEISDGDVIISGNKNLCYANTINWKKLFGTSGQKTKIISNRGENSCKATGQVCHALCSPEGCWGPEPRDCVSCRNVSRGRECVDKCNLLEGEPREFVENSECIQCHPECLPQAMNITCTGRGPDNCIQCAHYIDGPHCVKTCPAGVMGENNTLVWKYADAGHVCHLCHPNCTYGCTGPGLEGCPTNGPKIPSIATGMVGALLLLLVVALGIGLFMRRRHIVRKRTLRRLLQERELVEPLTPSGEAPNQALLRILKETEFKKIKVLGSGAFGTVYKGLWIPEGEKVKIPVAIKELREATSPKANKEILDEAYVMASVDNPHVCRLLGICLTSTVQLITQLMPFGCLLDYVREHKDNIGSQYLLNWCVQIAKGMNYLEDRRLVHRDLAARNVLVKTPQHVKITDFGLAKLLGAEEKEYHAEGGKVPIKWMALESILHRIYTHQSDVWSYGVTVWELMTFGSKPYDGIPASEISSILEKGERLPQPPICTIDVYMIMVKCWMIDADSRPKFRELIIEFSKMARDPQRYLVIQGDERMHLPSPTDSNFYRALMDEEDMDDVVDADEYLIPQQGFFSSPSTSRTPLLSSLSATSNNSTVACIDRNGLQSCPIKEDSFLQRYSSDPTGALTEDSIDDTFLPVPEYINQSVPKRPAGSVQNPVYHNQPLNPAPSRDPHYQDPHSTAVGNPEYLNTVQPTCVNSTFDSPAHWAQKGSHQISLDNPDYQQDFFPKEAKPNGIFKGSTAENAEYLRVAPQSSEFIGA
In assay [18] the target is Follistatin-related protein 3 (Homo sapiens) (UniProt O95633). The assay is described as follows: FSTL3 binders on small-molecule microarrays, primary screen, biochemical, small-molecule microarray, 635 nm fluorescence (AID 1105).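 Further: score merges emission near 667 nm and signal to noise per printed spot across three slides.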 The settings on record: FSTL3 binding, higher = more signal.
Sequence of Follistatin-related protein 3 (Homo sapiens) (O95633 whole entry, looked up): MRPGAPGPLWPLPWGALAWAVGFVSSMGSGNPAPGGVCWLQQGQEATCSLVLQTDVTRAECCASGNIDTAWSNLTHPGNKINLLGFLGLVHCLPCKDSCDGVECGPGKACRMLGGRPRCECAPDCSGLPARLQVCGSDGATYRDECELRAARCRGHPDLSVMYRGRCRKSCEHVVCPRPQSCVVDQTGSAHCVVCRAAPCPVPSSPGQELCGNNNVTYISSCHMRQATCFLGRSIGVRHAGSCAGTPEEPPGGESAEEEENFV
Assay [19] addresses Dickkopf-related protein 1 (Homo sapiens) (UniProt O94907). The assay is described as follows: DKK1 binders on small-molecule microarrays, primary screen, biochemical, small-molecule microarray, 635 nm fluorescence scan (AID 1106).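 Further: score merges emission near 667 nm with signal to noise over three replicate slides.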 The settings on record: DKK1 binding, higher = more signal.
Assay [20] relates to Inhibin beta A chain (activin A). The assay is described as follows: INHBA (activin A) binders on microarrays, primary screen, biochemical, small-molecule microarray, 635 nm fluorescence scan (AID 1107).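 Further: mouse activin A protein probed at 4.33 µg/mL on printed slides; score merges bound-protein fluorescence near 667 nm with spot signal-to-noise.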 Particulars: small-molecule microarray binding, higher = more signal.

Calls of active or inactive are those of the source.

Sequence of Dickkopf-related protein 1 (Homo sapiens) (O94907 whole entry, looked up): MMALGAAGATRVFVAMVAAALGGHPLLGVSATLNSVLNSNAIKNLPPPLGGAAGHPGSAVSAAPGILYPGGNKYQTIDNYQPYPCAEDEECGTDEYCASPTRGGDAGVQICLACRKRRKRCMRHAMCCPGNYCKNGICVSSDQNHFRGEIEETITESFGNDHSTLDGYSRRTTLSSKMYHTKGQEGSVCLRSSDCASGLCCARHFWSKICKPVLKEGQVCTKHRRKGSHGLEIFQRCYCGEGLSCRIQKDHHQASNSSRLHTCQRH

Take `COCCOC(=O)N1C(=O)[C@@]2(c3cc(C#CCNC(N)=O)ccc31)[C@H](c1ccc(OCCO)cc1)N1[C@H](c3ccccc3)[C@H](c3ccccc3)OC(=O)[C@H]1[C@@H]2C(=O)Nc1nc2ccccc2s1`: the composite z-score is 0.75 in [1]; 0.376 in assay [5]; 0.162 in assay [7]; 0.895 in [8]; 0.865 in assay [9]; 0.0894 in assay [10]. Further, the composite z-score in [11] is 0.337; in assay [12], 0.997; in [13], 0.88; in assay [15], 0.574; in assay [16], -0.289; in [17], 0.0231. Further, the composite z-score in [18] is 1.01; in [19], 1; in assay [20], 0.926. In addition, the z-score in assay [2] was 1.55 (inactive); in [3], 1.11 (inactive); in assay [4] it was 3.55 (inactive); in [6] it was 2.56 (inactive); in [14], 0.0697 (inactive).

Consider `CC(C)N1CC=CC23O[C@@H]4/C=C\CCCOC(=O)C4[C@H]2C(=O)N(CCO)[C@@H]3C1=O` (stereo not given in full), for which the composite z-score is 0.885 in [1]; 1.95 in assay [5]; -0.0766 in [7]; -0.715 in assay [8]; -0.0811 in assay [9]; -0.173 in [10]. Besides, the composite z-score in assay [11] was 1.01; in [12], 0.155; in assay [13], 0.677; in assay [15], -0.363; in [16] it was -0.456; in assay [17], -1.02. For the same molecule, the results for the composite z-score in assay [18], in [19] and in assay [20] were -0.516, -1.08 and 1.45, respectively. Moreover, the z-score in [2] is -1.92 (inactive); in assay [3], -3.04 (inactive); in assay [4], -1.77 (inactive); in assay [6], 3.25 (inactive); in assay [14], -1.84 (inactive).

In the case of `CO[C@H]1COC(=O)[C@H](CCSC)NC(=O)CC=C[C@@H](C)COC(=O)[C@@H](OCc2ccccc2)C=C[C@@H]1C`, the composite z-score in assay [1] is 1.13; in [5] it was -0.84; in assay [7], -0.222; in assay [8] it was 1.93; in [9] it was 0.13; in assay [10] it was -0.0131. The composite z-score was 0.979 in assay [11]; 0.981 in [12]; -1.41 in assay [13]; 0.485 in [15]; 0.743 in assay [16]; 0.574 in assay [17]. The composite z-score in assay [18] was found to be 1.15; in assay [19], 2; in assay [20] it was 0.397. Moreover, the z-score in [2] is 0.891 (inactive); in assay [3], 0.353 (inactive); in assay [4], 0.97 (inactive); in assay [6] it was 0.109 (inactive); in assay [14], -0.342 (inactive).

`COC(=O)[C@@]1(Cc2ccc(OC)cc2)[C@H]2c3cc(C(=O)N(C)C)n(CCc4ccc(OC)c(Br)c4)c3C[C@H]2CN1C(=O)c1ccccc1`: the composite z-score in assay [1] is 1.17; in assay [5], 3.33; in assay [7], 0.903; in assay [8], -0.54; in assay [9], 1.01; in assay [10], 0.674. Besides, the composite z-score in [11] was 0.843; in assay [12] it was 1.98; in assay [13], 1.47; in [15], 0.77; in assay [16], 1.02; in assay [17] it was -0.405. For the same molecule, the composite z-score is 1.04 in assay [18], -0.884 in assay [19] and 0.463 in assay [20]. In addition, the z-score in assay [2] is 0.557 (inactive); in [3], 0.236 (inactive); in assay [4], 2.82 (inactive); in [6], -0.76 (inactive); in [14], -1.13 (inactive).

`COc1ccc(-c2ccccc2[C@@H]2N[C@H](C(=O)O)CC[C@H]2C)cc1`: the composite z-score in assay [1] is -0.408; in assay [5], 0.47; in [7], -0.05; in assay [8], 0.412; in [9] it was 0.412; in [10], 0.0068. In addition, the composite z-score in assay [11] was 0.0888; in [12], -0.267; in assay [13] it was -0.519; in assay [15], 0.262; in [16], 0.387; in assay [17] it was 0.418. Also, the results for the composite z-score in assay [18], in assay [19] and in assay [20] were 0.336, 0.526 and 0.135, respectively. The z-score is -0.306 (inactive) in assay [2]; -0.572 (inactive) in assay [3]; 0.492 (inactive) in [4]; 0.189 (inactive) in assay [6]; -1.21 (inactive) in [14].
